Source: PubChem
Shown are actives, neighbours in structure and some others; about 4.8% of the full set was active somewhere.
DAX1 inh-1 – NR0B1 (DAX1) inhibition | 340,000 compounds, 0.99% hits | HEK293 Gal4-DAX1 luciferase reporter, luminescence | inhibition, % at 6.75 µM;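 active = inhibition above the mean over all tested compounds plus 3 SD, cut at about 4.2% in these data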;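 note: 0% = DAX1-transfected cells with DMSO and 100% = empty-vector control cells with DMSO; inhibition shows as a rise in luminescence from relieved DAX1 repression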
Target sequence (P51843 207-470 limits assumed): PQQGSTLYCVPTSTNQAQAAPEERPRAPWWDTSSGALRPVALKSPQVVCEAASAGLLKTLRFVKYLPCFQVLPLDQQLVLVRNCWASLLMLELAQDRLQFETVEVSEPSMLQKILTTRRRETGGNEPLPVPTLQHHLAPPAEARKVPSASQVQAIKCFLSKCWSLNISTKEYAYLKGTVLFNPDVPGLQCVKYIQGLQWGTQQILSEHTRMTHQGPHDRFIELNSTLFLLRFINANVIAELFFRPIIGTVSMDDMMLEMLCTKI
hgDAF-12 ag – hgDAF-12 agonism, primary luciferase screen. HEK293 GAL4-hgDAF12 UAS-luciferase reporter, agonist luminescence; normalized to butyrate control. activation, % at 6.8 µM. 370,000 compounds, 1.8% hits. AID 687014;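 active = activation above a cutoff set at the mean of all screened compounds plus 3 SD, cut at about 10% in these data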;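 note: 0% = DMSO wells and 100% = sodium butyrate wells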
ssDAF-12 act – activates DAF-12 receptor from parasite S. stercoralis | HEK293 ssDAF-12/GRIP1 lit1-tk-luc reporter, luminescence; % of 3 µM dafachronic acid response | AID 652126 | activation, % at 6.8 µM | 370,000 compounds, 1% hits;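 active = activation above the mean over all tested compounds plus 3 SD, cut at about 0.9% in these data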;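 note: 0% = DMSO-only wells and 100% = 3 µM delta7-dafachronic acid wells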
hcDAF-12 act – H. contortus DAF-12 activation, primary screen | HEK293 hcDAF-12 lit1-tk-luc reporter, luminescence; 0% DMSO, 100% Δ7-dafachronic acid | activation, % at 6.8 µM | 370,000 compounds, 1.4% hits | AID 652067;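 active = activation above the mean of all tested compounds plus 3 SD, cut at about 5.5% in these data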;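 note: 100% = response to 3 µM Δ7-dafachronic acid high control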
DAX1 inh-2 – blocks DAX1 repression of SF-1 activated StAR promoter | inhibition, % at 6.8 µM | HEK293T StAR-luciferase reporter, SF-1/DAX-1 repression relief | 370,000 compounds, 1.1% hits;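 active = inhibition above the mean over all tested compounds plus 3 SD, cut at about 3.6% in these data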;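 note: 0% = DAX-1 cells with DMSO and 100% = cells lacking DAX-1 with DMSO; higher inhibition means more luminescence from relief of DAX-1 repression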
SMARCA2 act – SMARCA2 function activation, primary screen. MG213 cells, MMTV-luciferase reporter, dexamethasone, overnight. activation, % at 9.1 µM. 370,000 compounds, 1% hits. AID 652017; in the data active = activation above about 7.8%;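 note: 0% = vehicle wells and 100% = reference activator wells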
SMARCA2 conf – confirmation of SMARCA2 (BRM) function activators. shares compounds with SMARCA2 act. MG213 cells, MMTV-luciferase with dexamethasone, luminescence, overnight; MG213 cells expressing E1A, Rb sequestered; DMSO wells 0%, reference activator 100%. activation, % at 9.1 µM. 3,500 compounds, 30% hits. AID 652260;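 active = activation above its plate's cutoff, the mean activation of tested wells plus 3 SD, cut at about 7.9% in these data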
GAL4-VP16 Luc – activates GAL4-VP16 luciferase, flagging SMARCA2 activator hits. activation, % at 9.1 µM. shares compounds with SMARCA2 act. HEK293 GAL4-VP16 pG5luc reporter, luciferase luminescence; scaled: DMSO wells 0%, SAHA wells 100%. 3,500 compounds, 41% hits;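 active = activation above the solvent-only control well mean plus 3 SD, averaged across control plates, cut at about 5.2% in these data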
Numbers without * were called inactive; . = not tested or not shown.

SMILES	DAX1 inh-1	hgDAF-12 ag	ssDAF-12 act	hcDAF-12 act	DAX1 inh-2	SMARCA2 act	SMARCA2 conf	GAL4-VP16 Luc
CC(=O)c1cc2c(cc1NC(=O)c1cccc(S(=O)(=O)N3CCN(C)CC3)c1)OCO2	1.7	-1.6	0.0	-0.9	0.6	-0.5	.	.
CCOc1ccc2nc(C)cc(Nc3cccc([N+](=O)[O-])c3)c2c1	-1.3	-6.8	-1.5	-4.3	-1.6	14.3*	32.4*	3.0
CCCC(C)NC(=O)CN(Cc1ccco1)S(=O)(=O)c1ccccc1 (configuration not stated)	-0.1	0.8	-0.9	-1.1	-0.7	14.8*	-3.6	-0.8
NC(=O)c1ccccc1NS(=O)(=O)c1cccs1	-0.2	1.8	-0.8	1.9	-0.4	-2.2	.	.
COc1c(F)c(F)c(C(=O)Nc2ccccc2N2CCN(C(=O)C(C)C)CC2)c(F)c1F	0.4	1.2	-0.4	2.2	0.0	8.0*	-3.8	-0.8
CN(C(=O)CN1C(=O)/C(=C/c2ccccc2F)SC1=S)C1CCS(=O)(=O)C1 (configuration not stated)	0.7	1.3	-0.8	-1.4	0.1	2.2	.	.
Brc1ccc(-c2csc(/N=C/N3CCCC3)n2)cc1	0.5	5.3	-0.8	-0.5	0.1	0.7	.	.
O=C(Nc1nc2ccccc2[nH]1)C1CCC1	1.5	8.9	-1.5	1.9	1.5	8.9*	3.2	8.7*
Cn1c(C2=C(O)CN(Cc3ccccc3)C2=N)nc2ccccc21	1.0	-0.3	-1.0	0.5	-0.3	8.6*	0.4	3.2
CS(=O)(=O)Nc1ccc(C(=O)Nc2ccc3c(c2)OCCO3)cc1	0.7	.	.	.	.	.	.	.
N#CCCN(CCCN1CCOCC1)CN1C(=O)c2ccccc2C1=O	1.1	0.1	-0.1	-1.4	0.6	8.1*	-1.6	0.7
COc1cc(-c2cc(NC=O)c3ncc(-c4ccc(C(C)=O)cc4)n3c2)cc(OC)c1OC	.	-4.4	-2.2	-3.3	-3.9	4.1	.	.
CCN1C(=O)/C(=C\N(C(C)=O)c2ccccc2)OC1=S	0.8	3.0	-0.8	-0.9	1.0	7.2	.	.
Nc1ccc2nc(COc3ccccc3)[nH]c2c1	-1.2	9.9	-0.4	6.5*	1.4	11.7*	0.9	0.7
O=C(Nc1ccncc1)c1cc(-c2ccc(Cl)cc2)nc2ccccc12	.	0.4	0.0	1.1	-0.1	-3.2	.	.
COc1ccc2c(C)cc(=O)oc2c1	0.4	-1.0	-1.2	-2.1	0.0	-3.0	.	.
COc1ccccc1NS(=O)(=O)c1cc(NC(=O)/C=C/c2cccs2)ccc1N1CCOCC1	0.2	4.6	-1.2	0.2	0.8	17.7*	9.2*	3.4
C=CS(=O)(=O)c1sc(Cl)c(N2CCOCC2)c1[N+](=O)[O-]	-1.0	-3.6	-2.1	-1.2	-1.1	11.5*	-8.5	4.1
CCOC(=O)N1CCN(C(=O)c2ccc3c(=O)n(Cc4ccc(Cl)cc4)c(=S)[nH]c3c2)CC1	-0.2	4.3	-0.6	0.2	-0.9	8.2*	-4.2	1.5
Cc1nccc(-c2cc(-c3ccc(Cl)cc3Cl)no2)n1	1.8	7.7	-0.6	4.0	0.3	16.2*	14.2*	2.8
O=C(O)CSc1nnc(-c2ccc3c(c2)OCO3)o1	-0.2	2.7	0.1	1.4	0.3	-10.8	.	.
COc1ccc(C(NC(=O)c2ccco2)c2ccc(OC)c(OC)c2)cc1OC	-1.5	0.3	-0.9	-2.6	-0.3	9.0*	-1.2	0.6
Nc1ccc2oc(-c3ccccn3)nc2c1	1.8	4.6	-0.5	1.6	0.7	6.2	.	.
